Consider 15 compounds from PubChem BioAssay (NCI).

Assay in all cases: NCI-60 one-dose screen, 48 h (100 = growth as untreated, 0 = no growth, -100 = all killed)
One test concerns T-47D breast. The note with it: 10 µM unless noted.
A further test relates to BT-549 breast. The note with it: 10 µM unless noted.
Another test relates to MDA-MB-435 melanoma. Conditions: 10 µM unless noted.
Another test concerns SW-620 colon. Conditions: 10 µM unless noted.
The next test concerns MCF7 breast. Conditions: 10 µM unless noted.
The test system of a further test is HCT-116 colon. Conditions: 10 µM unless noted.
Another test has as its system HCC-2998 colon. Conditions: 10 µM.
In the next test the test system is KM12 colon. Conditions: 10 µM unless noted.

Each structure is given as a SMILES string. The panel holds about 83,000 compounds, 20% with a hit somewhere; the sample as a whole holds those more often.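 Step 1: grow cells in 96-well plates. Step 2: add test compound at a single concentration. Step 3: incubate 48 h. Step 4: record percent growth.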 Values without a mark were called inactive. Activity calls are given as the source filed them. How the source made its calls: active means growth percent below 10; inactive means the rest.

Consider `O=C(Nc1cn[nH]c1-c1nc2ccc(CN3CCOCC3)cc2[nH]1)NC1CC1`, for which the growth is 36.7% in the test on T-47D breast; 2.57% (active) with BT-549 breast; 35.9% in the test on MDA-MB-435 melanoma; 11.5% in the test on SW-620 colon; 10.4% in the test on MCF7 breast; 3.94% (active) in the test on HCT-116 colon. Besides, the growth was 41.8% in the test with HCC-2998 colon and 6.92% (active) in the test on KM12 colon.
For the compound `CNC(=O)c1cc(Oc2cccc3nc(Nc4ccc(Cl)c(F)c4)ccc23)ccn1`, the growth with T-47D breast is 51.3%; in the test with BT-549 breast, 63.8%; in the test with MDA-MB-435 melanoma it was 86.4%; in the test with SW-620 colon, 82%; in the test with MCF7 breast it was 76.2%; with HCT-116 colon, 45.4%. Besides, the growth in the test with HCC-2998 colon was 82.5%; in the test on KM12 colon, 84.4%.
Consider `O=C(c1c(F)ccc(NS(=O)(=O)N2CC[C@@H](F)C2)c1F)c1c[nH]c2ncc(-c3cnc(C4CC4)nc3)cc12`, for which the growth is 9.33% (active) with T-47D breast; 61.6% with BT-549 breast; 16.8% in the test with MDA-MB-435 melanoma; 66.6% in the test with SW-620 colon; 61.3% with MCF7 breast; 30.8% in the test on HCT-116 colon. Besides, in the test with KM12 colon, the growth is 54.4%.
With `Cc1cc(Nc2cc(N3CCN(C)CC3)nc(Sc3ccc(NC(=O)C4CC4)cc3)n2)n[nH]1`, the growth in the test with T-47D breast is 33.1%; in the test on BT-549 breast, 23.5%; in the test with MDA-MB-435 melanoma, 27.6%; with SW-620 colon it was 19.3%; in the test on MCF7 breast, 28.5%; with HCT-116 colon, 18.3%. Moreover, the results for the growth in the test on HCC-2998 colon and in the test with KM12 colon were 33.9% and 6.38% (active), respectively.
For the compound `Cc1csc(-c2nnc(Nc3ccc(Oc4ncccc4-c4ccnc(N)n4)cc3)c3ccccc23)c1`, the growth was 30.5% with T-47D breast; 60.4% with BT-549 breast; 31.9% in the test on MDA-MB-435 melanoma; 20.3% in the test with SW-620 colon; 12% with MCF7 breast; 22.1% with HCT-116 colon. Besides, the growth in the test on HCC-2998 colon was 36.1%; in the test on KM12 colon it was 19.2%.
For `C[C@@H](Oc1cc(-n2cnc3ccc(CN4CCN(C)CC4)cc32)sc1C(N)=O)c1ccccc1C(F)(F)F`, the growth is 40.8% with T-47D breast; 24.9% in the test on BT-549 breast; 9.74% (active) with MDA-MB-435 melanoma; 13.6% in the test with SW-620 colon; 17.7% in the test with MCF7 breast; 17.6% in the test with HCT-116 colon. For the same compound, the growth in the test with HCC-2998 colon is 14.1%; in the test with KM12 colon, 10.3%.
Turning to `Cc1sc2c(c1C)c(=O)nc1c(-c3nc(-c4ccccc4)cs3)n[nH]n12`, the growth in the test on T-47D breast is 83.9%; with BT-549 breast it was 110%; in the test on MDA-MB-435 melanoma it was 107%; in the test on SW-620 colon, 97.3%; in the test on MCF7 breast, 91.2%; with HCT-116 colon, 100%. The growth is 101% in the test with HCC-2998 colon and 99.4% with KM12 colon.
Take `CC(=Nc1ccccc1)C1=C(O)C(Cc2ccc(O)cc2)NC1=O` (configuration not stated): the growth with T-47D breast was 67.4%; in the test on BT-549 breast, 15.2%; with MDA-MB-435 melanoma it was -8.69% (active); in the test on SW-620 colon, 15.6%; in the test with MCF7 breast it was 10%; in the test on HCT-116 colon, 3.3% (active). Also, the growth in the test on KM12 colon was -35.5% (active).
Regarding `Cc1cc(C(=O)Nc2cc(Oc3ccc4nc(NC(=O)C5CC5)cn4n3)ccc2C)n(C)n1`, the growth was 53.4% in the test with T-47D breast; 30.1% with BT-549 breast; 34.3% with MDA-MB-435 melanoma; 15.2% in the test with SW-620 colon; 33.7% in the test on MCF7 breast; 6.14% (active) in the test on HCT-116 colon. Further, the growth in the test on HCC-2998 colon was 2.16% (active); with KM12 colon, 12.2%.
As to `CC(=O)c1cnc2ccc(-c3cc(Cl)c(O)c(Cl)c3)nc2c1NC1CCC(CN(C)C)CC1` (configuration not stated), the growth in the test with T-47D breast is -22.9% [2.5 µM] (active); in the test on BT-549 breast, -44.9% [2.5 µM] (active); in the test with MDA-MB-435 melanoma, -37.2% [2.5 µM] (active); in the test on SW-620 colon it was 6.12% [2.5 µM] (active); in the test on MCF7 breast, -4.22% [2.5 µM] (active); in the test on HCT-116 colon it was -2.49% [2.5 µM] (active). Besides, the growth in the test with KM12 colon is -2.64% [2.5 µM] (active).
`Cc1cc(N(CCNc2ccnc3cc(Cl)ccc23)Cc2ccc3c(c2)OCO3)nc(N2CCN(C)CC2)n1`: the growth in the test with T-47D breast was -36.9% (active); with BT-549 breast, 21.6%; in the test with MDA-MB-435 melanoma, -62.6% (active); with SW-620 colon, 2.88% (active); in the test on MCF7 breast, 15.3%; with HCT-116 colon it was 9.43% (active). The growth in the test on HCC-2998 colon is -30.8% (active); in the test with KM12 colon it was 62.6%.
Consider `O=C(O)C1(Cc2cccc(Nc3nccs3)n2)CCC(Oc2cccc(Cl)c2F)CC1` (configuration not stated), for which the growth with T-47D breast is 50.9%; with BT-549 breast it was 84.4%; in the test on MDA-MB-435 melanoma, 49.6%; in the test on SW-620 colon, 74.9%; in the test with MCF7 breast, 46.7%; in the test with HCT-116 colon, 45%. In addition, the growth in the test on HCC-2998 colon is 95.3%; in the test on KM12 colon it was 19.3%.
For the compound `CS(=O)(=O)CCNCc1ccc(-c2ccc3ncnc(Nc4ccc(OCc5cccc(F)c5)c(Cl)c4)c3c2)o1`, the growth in the test on T-47D breast was -11.9% (active); with BT-549 breast, 8.25% (active); in the test with MDA-MB-435 melanoma, 31.2%; in the test on SW-620 colon it was -56.1% (active); in the test on MCF7 breast, -39.3% (active); in the test on HCT-116 colon it was 41.2%. The figures for the growth in the test with HCC-2998 colon and in the test with KM12 colon were -83.6% (active) and -34.9% (active), respectively.
With `COc1ccc(-c2cnc(-c3ccc(Cl)cc3)[nH]2)cc1OC`, the growth is 84.7% with T-47D breast; 132% in the test on BT-549 breast; 128% in the test on MDA-MB-435 melanoma; 95.9% with SW-620 colon; 93.9% with MCF7 breast; 98.6% with HCT-116 colon. The growth in the test on HCC-2998 colon was 112%; in the test on KM12 colon, 97.3%.
As to `CN1CCN(CCCOc2cccc3nc(Nc4ccc(Cl)c(C(F)(F)F)c4)ccc23)CC1`, the growth is 16.4% in the test on T-47D breast; 59.1% in the test with BT-549 breast; -21.4% (active) in the test on MDA-MB-435 melanoma; -54.8% (active) in the test with SW-620 colon; -67.3% (active) in the test on MCF7 breast; -82.7% (active) with HCT-116 colon. In addition, the growth with HCC-2998 colon was -90.8% (active); in the test on KM12 colon, -78% (active).
